Source: the supplement of paper PMC8975748
Where a name gives a salt, the structure may show the parent alone. ± gives the standard deviation of the averaged measurements.

Tests used:
[1] = tested on: Saccharomyces cerevisiae BY4741 SeMeCo community; experiment: mean cell size (pixel area) (pixels); higher = larger cells; conditions: 10 µM; 24 h; SM minimal medium
Procedure, shortened: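 Yeast cells were fixed with paraformaldehyde, imaged by automated confocal microscopy and analysed in Harmony to obtain mean cell pixel area per well. They came from a four-plasmid fluorescent Saccharomyces cerevisiae BY4741 community, each plasmid complementing one auxotrophy and carrying a fluorescent marker. Before imaging, 70 µl of culture at OD600 = 0.3 was incubated for 24 h in SM medium in 384-well plates predosed acoustically with drug (final 10 µM). Values are means of 3 replicates. Same SeMeCo high-content imaging drug screen: Selleck FDA-approved drugs at 10 µM, 24 h in SM medium, 384-well plates, 3 replicates.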

[2] = tested on: Saccharomyces cerevisiae BY4741 SeMeCo community; experiment: z-score of prototroph abundance vs DMSO median; higher = larger share of this subpopulation than in DMSO controls; conditions: 10 µM; 24 h; SM minimal medium; subpopulation (auxotrophy): Prototroph
Procedure, shortened: (§1)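 Four plasmids, each restoring a single auxotrophy and encoding a distinct fluorescent protein, were carried by a Saccharomyces cerevisiae BY4741 community. After overnight growth to OD600 1.0 and dilution to 0.3, 70 µl per well was grown for 24 h in minimal SM medium on 384-well plates acoustically predosed with library drugs at 10 µM final. Following paraformaldehyde fixation, automated confocal microscopy was used, with single-auxotroph fluorescent strains defining thresholds and autofluorescence correction. Subpopulation abundance was then scored as a z-score against the vehicle-well median.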

[3] = tested on: Saccharomyces cerevisiae BY4741 SeMeCo community; experiment: z-score of subpopulation abundance vs DMSO median, subpopulation auxotrophic for M; higher = larger share of this subpopulation than in DMSO controls; conditions: 10 µM; 24 h; SM minimal medium; subpopulation (auxotrophy): M
Procedure, shortened: as §1

[4] = tested on: Saccharomyces cerevisiae BY4741 SeMeCo community; experiment: z-score of subpopulation abundance vs DMSO median, subpopulation auxotrophic for L; higher = larger share of this subpopulation than in DMSO controls; conditions: 10 µM; 24 h; SM minimal medium; subpopulation (auxotrophy): L
Procedure, shortened: as §1

[5] = tested on: Saccharomyces cerevisiae BY4741 SeMeCo community; experiment: z-score of subpopulation abundance vs DMSO median, subpopulation auxotrophic for H; higher = larger share of this subpopulation than in DMSO controls; conditions: 10 µM; 24 h; SM minimal medium; subpopulation (auxotrophy): H
Procedure, shortened: as §1

[6] = tested on: Saccharomyces cerevisiae BY4741 SeMeCo community; experiment: z-score of subpopulation abundance vs DMSO median, subpopulation auxotrophic for LU; higher = larger share of this subpopulation than in DMSO controls; conditions: 10 µM; 24 h; SM minimal medium; subpopulation (auxotrophy): LU
Procedure, shortened: as §1

[7] = tested on: Saccharomyces cerevisiae BY4741 SeMeCo community; experiment: z-score of subpopulation abundance vs DMSO median, subpopulation auxotrophic for LM; higher = larger share of this subpopulation than in DMSO controls; conditions: 10 µM; 24 h; SM minimal medium; subpopulation (auxotrophy): LM
Procedure, shortened: as §1

[8] = tested on: Saccharomyces cerevisiae BY4741 SeMeCo community; experiment: z-score of subpopulation abundance vs DMSO median, subpopulation auxotrophic for HM; higher = larger share of this subpopulation than in DMSO controls; conditions: 10 µM; 24 h; SM minimal medium; subpopulation (auxotrophy): HM
Procedure, shortened: as §1

[9] = tested on: Saccharomyces cerevisiae BY4741 SeMeCo community; experiment: z-score of subpopulation abundance vs DMSO median, subpopulation auxotrophic for HU; higher = larger share of this subpopulation than in DMSO controls; conditions: 10 µM; 24 h; SM minimal medium; subpopulation (auxotrophy): HU
Procedure, shortened: as §1

[10] = tested on: Saccharomyces cerevisiae BY4741 SeMeCo community; experiment: z-score of subpopulation abundance vs DMSO median, subpopulation auxotrophic for HLU; higher = larger share of this subpopulation than in DMSO controls; conditions: 10 µM; 24 h; SM minimal medium; subpopulation (auxotrophy): HLU
Procedure, shortened: as §1

[11] = tested on: Saccharomyces cerevisiae BY4741 SeMeCo community; experiment: z-score of subpopulation abundance vs DMSO median, subpopulation auxotrophic for HLM; higher = larger share of this subpopulation than in DMSO controls; conditions: 10 µM; 24 h; SM minimal medium; subpopulation (auxotrophy): HLM
Procedure, shortened: as §1

[12] = tested on: Saccharomyces cerevisiae BY4741 SeMeCo community; experiment: z-score of subpopulation abundance vs DMSO median, subpopulation auxotrophic for HUM; higher = larger share of this subpopulation than in DMSO controls; conditions: 10 µM; 24 h; SM minimal medium; subpopulation (auxotrophy): HUM
Procedure, shortened: as §1

[13] = tested on: Saccharomyces cerevisiae BY4741 SeMeCo community; experiment: z-score of subpopulation abundance vs DMSO median, subpopulation auxotrophic for LUM; higher = larger share of this subpopulation than in DMSO controls; conditions: 10 µM; 24 h; SM minimal medium; subpopulation (auxotrophy): LUM
Procedure, shortened: as §1

[14] = tested on: Saccharomyces cerevisiae BY4741 SeMeCo community; experiment: z-score of subpopulation abundance vs DMSO median, subpopulation auxotrophic for HLUM; higher = larger share of this subpopulation than in DMSO controls; conditions: 10 µM; 24 h; SM minimal medium; subpopulation (auxotrophy): HLUM
Procedure, shortened: as §1

[15] = tested on: Saccharomyces cerevisiae BY4741 SeMeCo community; experiment: z-score of subpopulation abundance vs DMSO median, subpopulation auxotrophic for U; higher = larger share of this subpopulation than in DMSO controls; conditions: 10 µM; 24 h; SM minimal medium; subpopulation (auxotrophy): U
Procedure, shortened: as §1

[16] = tested on: Saccharomyces cerevisiae BY4741 SeMeCo community; experiment: z-score of subpopulation abundance vs DMSO median, subpopulation auxotrophic for HL; higher = larger share of this subpopulation than in DMSO controls; conditions: 10 µM; 24 h; SM minimal medium; subpopulation (auxotrophy): HL
Procedure, shortened: as §1

[17] = tested on: Saccharomyces cerevisiae BY4741 SeMeCo community; experiment: z-score of subpopulation abundance vs DMSO median, subpopulation auxotrophic for UM; higher = larger share of this subpopulation than in DMSO controls; conditions: 10 µM; 24 h; SM minimal medium; subpopulation (auxotrophy): UM
Procedure, shortened: as §1

| SMILES | mean cell size [1] | z-score of prototroph abundance [2] | z-score of subpopulation abundance [3] | z-score of subpopulation abundance [4] | z-score of subpopulation abundance [5] | z-score of subpopulation abundance [6] | z-score of subpopulation abundance [7] | z-score of subpopulation abundance [8] | z-score of subpopulation abundance [9] | z-score of subpopulation abundance [10] | z-score of subpopulation abundance [11] | z-score of subpopulation abundance [12] | z-score of subpopulation abundance [13] | z-score of subpopulation abundance [14] | z-score of subpopulation abundance [15] | z-score of subpopulation abundance [16] | z-score of subpopulation abundance [17] |
| --- | --- | --- | --- | --- | --- | --- | --- | --- | --- | --- | --- | --- | --- | --- | --- | --- | --- |
| Nc1nc(/C(=C/CC(=O)O)C(=O)N[C@@H]2C(=O)N3C(C(=O)O)=CCS[C@H]23)cs1 [Ceftibuten dihydrate] | 12.6 ± 0.21 | 0.52 | 0.21 | 0.22 | -0.33 | -0.12 | 0.1 | -0.56 | -0.31 | -0.13 | 0.65 | -1.27 | 0.4 | 0.51 |  |  |  |
| CCN(CC)CC#CCOC(=O)C(O)(c1ccccc1)C1CCCCC1 (configuration not stated) [Oxybutynin] | 12.5 ± 0.29 | -0.02 | -0.18 | -0.14 | -0.43 | -0.54 | -0.42 | -0.23 |  | -0.2 | -0.46 | 0.54 |  | 1 | 0.19 | -0.47 |  |
| Cc1nc(Nc2ccc(F)cc2)nc(N2CCc3ccccc3C2C)c1C (configuration not stated) [Revaprazan Hydrochloride] | 11.4 ± 0.18 | -0.48 | -0.84 | 0.02 | 1 | 0.2 | 0.05 | -0.33 | 0.79 | -0.07 | -0.32 | 0.45 | 0.27 | 0.14 |  | 0.35 | 1.11 |
| O=C1C(N(CO)C(=O)NCO)N(CO)C(=O)N1CO (configuration not stated) [Diazolidinyl urea] | 12.1 ± 0.16 | 1.06 | -1.49 | 0.77 |  | 0.3 | -0.49 | -1.17 |  | 0.05 | -0.27 | -0.76 | -0.16 | 0.51 | -0.26 | -0.07 | -0.82 |
| C#CCN[C@@H]1CCc2ccccc21 [Rasagiline] | 12.26 ± 0.11 | 0.01 | -0.39 | -0.1 | -0.48 | 0.78 | -0.61 | -0.4 | 0 | -0.13 | -0.17 | -0.36 | 0.07 | 0.12 |  | -0.5 |  |
| O=C(C1CCCCC1)N1CC(=O)N2CCc3ccccc3C2C1 (configuration not stated) [Praziquantel] | 12.39 ± 0.1 | -0.09 | 0.19 | 0.31 |  | 0.75 | 0.34 | -0.5 |  | 0.47 | -1.06 | -0.37 | 0.43 | 0.11 | 0.5 | -0.41 | 0.1 |
| Clc1ccc(COC(Cn2ccnc2)c2ccc(Cl)cc2Cl)cc1 (configuration not stated) [Econazole] | 11.9 ± 0.17 | -7.96 | -1.6 | -1.62 | 20.3 | -0.93 | -1.56 | 2.71 |  | 4.6 | 17.3 | 4.19 | 3.58 | 17.3 | 0.12 | 12.8 |  |
| O=C1[C@@H]2[C@H]3CC[C@H](C3)[C@@H]2C(=O)N1C[C@@H]1CCCC[C@H]1CN1CCN(c2nsc3ccccc23)CC1 [lurasidone] | 12.19 ± 0.019 | 0.9 | -0.62 | 0.42 | 0.55 | -0.67 | 0.39 | -0.31 |  | -0.09 | -0.11 | -0.45 | -0.46 | -0.82 | -1.4 | 0.22 | -1.38 |
| Clc1ccc2c(N3CCN(CCCN4CCN(c5ccnc6cc(Cl)ccc56)CC4)CC3)ccnc2c1 [Piperaquine phosphate] | 12.2 ± 0.16 | -0.69 | 1.85 | 0.02 | 0.23 | -0.13 | 0.85 | 1.16 | -0.29 | 0.33 | 0.63 | -0.06 | -0.03 | 0.31 |  | -0.1 | 0.36 |
| O=C(O)c1ccccc1C(=O)Nc1ccc(S(=O)(=O)Nc2nccs2)cc1 [Phthalylsulfathiazole] | 12 ± 0.48 | -0.99 | 1.08 | -0.97 | -0.26 | -0.05 | 0.02 | 0.77 |  | 0.04 | -0.76 | 0.99 |  | 0.99 | 1.18 | -0.66 | 1.23 |
| CCCCCCCN(CC)CCCC(O)c1ccc(NS(C)(=O)=O)cc1 (configuration not stated) [Ibutilide Fumarate] | 12.5 ± 0.2 | 0.2 | -0.42 | -0.88 | 0.34 | 0.14 | -0.88 | 0.11 |  | -0.63 | -0.14 | 0.49 | 0.19 | -0.72 | 0.93 | -0.89 | 0.25 |
| CCN1CCN(C(=O)N[C@@H](C(=O)N[C@@H]2C(=O)N3[C@@H]2SC(C)(C)[C@@H]3C(=O)O)c2ccccc2)C(=O)C1=O [Piperacillin Sodium] | 12.6 ± 0.14 | -0.12 | 0.21 | 1.08 | -0.01 | -0.03 | 0.88 | 1.21 |  | 0.68 | 0.59 | 0.48 | 0.86 | -0.13 | -0.72 |  | -0.96 |
| O=C(Cn1cnnn1)N[C@@H]1C(=O)N2C(C(=O)O)=C(CSc3nncs3)CS[C@H]12 [Ceftezole] | 12 ± 0.2 | 0.89 | -1.1 | -0.41 | -1.12 | 0.9 | -0.52 | -1.26 | -0.51 | -0.25 | -0.2 | -1.25 |  | 0.55 |  |  | -0.37 |
| O=C1NCC2(CCN(CCc3ccccc3)CC2)O1 [Fenspiride HCl] | 12.6 ± 0.16 | -0.38 | 0.25 | -0.18 | -0.41 | -0.49 | -0.15 | -0.15 |  | 1.03 | 0.35 | -0.64 | -0.59 | 1.16 | 0.18 | 0.27 | 0.21 |
